Assay results from PubChem BioAssay.
Values joined by “and” are separate entries in the source; they are usually repeats but may differ in a detail not shown here. Identical values can stand only once. Active and inactive are the calls of the source.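 Rule for the calls, unless noted: active = z-score of at least 1.8 in each of two replicates, scored against plate mean and spread of sample wells; inactive = the rest.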

Legend:
[1] = viability loss with induced miR-34 in A549 – imaging, A549 dox-inducible miR-34, nuclei and caspase counts, primary screen (AID 1347080;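 active = compounds whose cell count with miR-34 switched on is under 0.7 times the count with it off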; note: test concentration not given here); conditions: A549 miR-34 inducible, Hoechst nuclei count, 48 h
[2] = galactose survival enhancers in mitochondrial complex I cybrids – cell-based, galactose medium, ATP luminescence, primary screen (AID 1645843); conditions: complex I mutant cybrid cells, 72 h, stronger effect = higher value;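 note: positive z means more ATP and so rescue of galactose-driven cybrid death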
[3] = stronger effect = lower value, cell number ratio, induced over uninduced
[4] = measured here: relative caspase fold change +Dox/-Dox
[5] = measured here: total cells with miR-34 induction, stronger effect = lower value
[6] = measured here: total cells without miR-34 induction

Compound	fold change [1, 3]	fold change [1, 4]	cell count [1, 5]	cell count [1, 6]	z-score [2]
O=C1C2CCCCC2C(=O)N1CCCCN1CCN(c2nsc3ccccc23)CC1 (stereo not given)	0.926 (inactive)	1.74	7810	8440	-1.79 (inactive)
CC(C)OC(=O)CCCC=CCC1C(O)CC(O)C1CCC(O)CCc1ccccc1 (stereo not given)	1 (inactive)	2.41	9620	9620	-1.17 (inactive)
CCC(C)C(=O)OC1CC(O)C=C2C=CC(C)C(CCC(O)CC(O)CC(=O)O)C21 (stereo not given)	0.961 (inactive)	1.91	10300	10800	0.5 (inactive)
CC1CNc2c(cccc2S(=O)(=O)NC(CCCN=C(N)N)C(=O)N2CCC(C)CC2C(=O)O)C1 (stereo not given)	0.968 (inactive)	1.83	10100	10500	0.935 (inactive)
CC(CCC(=O)O)C1CCC2C3C(=O)CC4CC(=O)CC[C@]4(C)C3CC(=O)[C@]12C (stereo not given in full)	0.951 (inactive)	0.625	9350	9830	0.29 (inactive)
NC(C(=O)NC1C(=O)N2C(C(=O)O)=C(CSc3cn[nH]n3)CSC12)c1ccc(O)cc1 (stereo not given) (tested in a mixture with another compound)	0.899 (inactive)	1.68	9710	10800	0.555 (inactive)
COc1ccc(CCCOc2cc(CCn3ccnc3)ccc2OC)cc1	1.41 (inactive)	0.402	3260	2300	-1.33 (inactive)
C=CCC1C=C(C)CC(C)CC(OC)C2O[C@@](O)(C(=O)C(=O)N3CCCCC3C(=O)OC(C(C)=CC3CCC(O)C(OC)C3)C(C)C(O)CC1=O)C(C)CC2OC (stereo not given in full)	1.03 (inactive)	1.03	5920	5760	0.96 (inactive)
CC(C)(C)NC(=O)C1CN(Cc2cccnc2)CCN1CC(O)CC(Cc1ccccc1)C(=O)NC1c2ccccc2CC1O (stereo not given)	0.967 (inactive)	1.5	9380	9700	1.61 (inactive)
COc1cc(C=Cc2ccc(O)cc2)cc(OC)c1	0.943 (inactive)	1.26	6760	7170	-1.52 (inactive)
CN1CC(=O)N/C1=N\C(=O)Nc1cccc(Cl)c1	1.1 (inactive)	0.699	10900	9930	0.545 (inactive)
CCC(=O)O[C@]1(C(=O)SCF)C(C)CC2C3CC(F)C4=CC(=O)C=C[C@]4(C)[C@@]3(F)C(O)C[C@@]21C (stereo not given in full)	0.897 (inactive)	1.65	6980	7780	1.79 (inactive)
OCC1OC(n2cnc3c(NC4CCCC4)nc(Cl)nc32)C(O)C1O (stereo not given)	0.88 (inactive)	1.42	9520	10800	1.5 (inactive)
O=C1c2cccc3c2C(CCC3)CN1C1CN2CCC1CC2 (stereo not given)	1.56 (inactive)	0.609	5340	3420	-0.005 (inactive)
COc1cccc2c1C(=O)c1c(O)c3c(c(O)c1C2=O)C[C@@](O)(C(=O)CO)CC3OC1CC(N)C(O)C(C)O1 (stereo not given in full)	0.969 (inactive) and 1 (inactive)	0.932 and 0.974	1960 and 2320	2030 and 2320	-1.87 (inactive) and -1.86 (inactive)
Nc1nc(Cl)nc2c1ncn2C1OC(CO)C(O)C1O (stereo not given)	1.26 (inactive)	0.688	2120	1680	-0.02 (inactive)
CC(C)CC(NC(=O)C(O)C(N)Cc1ccccc1)C(=O)O (stereo not given)	0.913 (inactive)	1.61	8460	9270	0.29 (inactive)
CN1CCc2cc(Cl)c(O)cc2C(c2ccccc2)C1 (stereo not given)	0.944 (inactive)	0.98	8780	9300	0.39 (inactive)
COC1C(OC(C)=O)CC(=O)OC(C)CC=CC=CC(O)C(C)CC(CC=O)C1OC1OC(C)C(OC2C[C@@](C)(OC(=O)CC(C)C)C(O)C(C)O2)C(N(C)C)C1O (stereo not given in full)	1.04 (inactive)	1.51	9630	9280	-1.59 (inactive)
C#C[C@]1(O)CCC2C3C(C)CC4=C(CCC(=O)C4)C3CC[C@@]21C (stereo not given in full)	0.909 (inactive)	1.5	8730	9600	-0.655 (inactive)
NC(C(=O)NC1C(=O)N2C(C(=O)O)=C(Cl)CSC12)c1ccccc1 (stereo not given)	1.39 (inactive)	0.686	9470	6800	0.295 (inactive)
CCOC(=O)O[C@]1(C(=O)OCCl)CCC2C3CCC4=CC(=O)C=C[C@]4(C)C3C(O)C[C@@]21C (stereo not given in full)	0.961 (inactive)	1.35	6110	6360	0.71 (inactive)
COCC1=C(C(=O)OC(C)OC(=O)OC(C)C)N2C(=O)C(NC(=O)C(=NOC)c3csc(N)n3)C2SC1 (stereo not given)	0.946 (inactive)	1.68	9860	10400	0.625 (inactive)
OCC1OC(n2cnc3c(NC4CCCC4O)ncnc32)C(O)C1O (stereo not given)	0.907 (inactive)	0.906	9400	10400	0.73 (inactive)
[Cl-].[Cl][Pt].[NH2-].[NH2-].c1ccncc1	0.987 (inactive)	0.925	9550	9680	-1 (inactive)
O=C(OC1CC2CC3CC(C1)N2CC3=O)c1c[nH]c2ccccc12 (stereo not given)	0.871 (inactive)	2.24	8970	10300	0.88 (inactive)
Nc1ncnc2c1ncn2C1OC(CO)CC1O (stereo not given)	0.896 (inactive)	2.91	8910	9950	-0.825 (inactive)
CN(C)C1C(=O)C(C(=O)NCN2CCCC2)=C(O)[C@@]2(O)C(=O)C3=C(O)c4c(O)cccc4[C@@](C)(O)C3CC12 (stereo not given in full)	0.983 (inactive)	1.25	8500	8650	0.465 (inactive)
C=C1C(=CC=C2CCC[C@@]3(C)C2CCC3C(C)CCCC(C)(C)O)CC(O)CC1O (stereo not given in full)	0.912 (inactive)	1.66	9420	10300	-1.52 (inactive)
O=C1NC(=O)c2c1c(-c1ccccc1)cc1[nH]c3ccc(O)cc3c21	0.992 (inactive) and 1.16 (inactive)	0.466 and 1.08	2060 and 2860	2080 and 2470	-1.27 (inactive) and -0.655 (inactive)
